Laboratory results published in publication PMC7862700, “An all-to-all approach to the identification of sequence-specific readers for epigenetic DNA modifications on cytosine”.

Experiments:
Assay in all cases: DAPPL (digital affinity profiling via proximity ligation, sequencing); 10 mM Tris-HCl pH 7.5, 50 mM NaCl, 1 mM DTT, 4% glycerol, room temperature, 30 min; GST-TFs on glutathione beads, 16-mer random dsDNA library, 0.1% formaldehyde crosslink after washing; high values mean tight binding
GABPA = molecular target: T1, GABPA (Homo sapiens, UniProt Q06546 1-454); conditions: protein: recombinant; tags: N-terminal GST; dsDNA, one strand shown
T1 sequence: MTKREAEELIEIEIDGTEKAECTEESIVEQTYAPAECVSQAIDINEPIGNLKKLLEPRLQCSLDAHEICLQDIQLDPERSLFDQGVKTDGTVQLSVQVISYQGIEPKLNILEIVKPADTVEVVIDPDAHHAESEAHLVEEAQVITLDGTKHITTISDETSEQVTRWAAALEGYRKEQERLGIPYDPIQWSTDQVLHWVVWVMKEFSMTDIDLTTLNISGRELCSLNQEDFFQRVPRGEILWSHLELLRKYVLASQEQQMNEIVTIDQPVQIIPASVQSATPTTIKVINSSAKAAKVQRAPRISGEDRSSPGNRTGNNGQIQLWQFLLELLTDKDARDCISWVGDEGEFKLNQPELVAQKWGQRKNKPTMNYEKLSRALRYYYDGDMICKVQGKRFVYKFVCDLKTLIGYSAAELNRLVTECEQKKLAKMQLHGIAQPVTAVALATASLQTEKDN
Method in brief: (§1)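 Binding signal is each hexamer's read frequency for a factor divided by its frequency in the tag-only sample. The factors were GST-fused human transcription factors from yeast, captured on glutathione beads, DNA-barcoded and pooled with that sample. Pools were incubated with 200 nmole of a random double-stranded 16-mer DNA library in Tris/NaCl/DTT/glycerol buffer at room temperature for 30 min, then washed, crosslinked with 0.1% formaldehyde, proximity-ligated with BsaI/T4 ligase (1 h, 37 °C), PCR-amplified and sequenced on an Illumina NextSeq500.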

ERG = molecular target: T2, ERG (Homo sapiens, UniProt P11308 1-479); conditions: protein: recombinant; tags: N-terminal GST; dsDNA, one strand shown
T2 sequence: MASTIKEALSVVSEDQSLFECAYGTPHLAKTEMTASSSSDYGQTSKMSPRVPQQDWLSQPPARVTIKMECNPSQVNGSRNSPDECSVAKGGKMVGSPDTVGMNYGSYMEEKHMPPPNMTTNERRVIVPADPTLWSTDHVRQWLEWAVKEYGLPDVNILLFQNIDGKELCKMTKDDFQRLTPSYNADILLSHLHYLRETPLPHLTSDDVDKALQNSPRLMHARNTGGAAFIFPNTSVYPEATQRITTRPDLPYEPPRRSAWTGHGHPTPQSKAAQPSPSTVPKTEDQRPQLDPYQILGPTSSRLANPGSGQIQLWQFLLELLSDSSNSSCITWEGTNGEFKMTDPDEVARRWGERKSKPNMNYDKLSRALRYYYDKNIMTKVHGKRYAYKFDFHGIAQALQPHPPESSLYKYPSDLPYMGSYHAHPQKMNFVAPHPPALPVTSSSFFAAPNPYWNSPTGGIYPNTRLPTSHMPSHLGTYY
Method in brief: as §1

SPI1 = SPI1 (Homo sapiens, UniProt P17947 1-270); conditions: protein: recombinant; tags: N-terminal GST; dsDNA, one strand shown
Method in brief: as §1

SPIB = SPIB (Homo sapiens, UniProt Q01892 1-262); conditions: protein: recombinant; tags: N-terminal GST; dsDNA, one strand shown
Method in brief: as §1

ELK3 = molecular target: T3, ELK3 (Homo sapiens, UniProt P41970 1-407); conditions: protein: recombinant; tags: N-terminal GST; dsDNA, one strand shown
T3 sequence: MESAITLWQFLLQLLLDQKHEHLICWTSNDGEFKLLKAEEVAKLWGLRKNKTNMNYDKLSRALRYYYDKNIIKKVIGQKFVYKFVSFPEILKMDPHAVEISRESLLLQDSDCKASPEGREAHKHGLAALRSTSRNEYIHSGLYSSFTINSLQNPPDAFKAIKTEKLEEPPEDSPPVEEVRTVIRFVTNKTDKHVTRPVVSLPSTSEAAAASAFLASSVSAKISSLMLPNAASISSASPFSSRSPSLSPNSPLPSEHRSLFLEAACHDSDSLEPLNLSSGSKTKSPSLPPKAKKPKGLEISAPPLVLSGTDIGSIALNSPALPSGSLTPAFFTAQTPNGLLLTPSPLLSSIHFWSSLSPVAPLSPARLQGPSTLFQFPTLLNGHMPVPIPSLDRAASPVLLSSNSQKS
Method in brief: as §1

HSF1 = HSF1 (Homo sapiens, UniProt Q00613 1-529); conditions: protein: recombinant; tags: N-terminal GST; chain copies: 3; dsDNA, one strand shown
Method in brief: as §1

ELK4 = molecular target: T4, ELK4 (Homo sapiens, UniProt P28324-2 1-405); conditions: protein: recombinant; tags: N-terminal GST; dsDNA, one strand shown
T4 sequence: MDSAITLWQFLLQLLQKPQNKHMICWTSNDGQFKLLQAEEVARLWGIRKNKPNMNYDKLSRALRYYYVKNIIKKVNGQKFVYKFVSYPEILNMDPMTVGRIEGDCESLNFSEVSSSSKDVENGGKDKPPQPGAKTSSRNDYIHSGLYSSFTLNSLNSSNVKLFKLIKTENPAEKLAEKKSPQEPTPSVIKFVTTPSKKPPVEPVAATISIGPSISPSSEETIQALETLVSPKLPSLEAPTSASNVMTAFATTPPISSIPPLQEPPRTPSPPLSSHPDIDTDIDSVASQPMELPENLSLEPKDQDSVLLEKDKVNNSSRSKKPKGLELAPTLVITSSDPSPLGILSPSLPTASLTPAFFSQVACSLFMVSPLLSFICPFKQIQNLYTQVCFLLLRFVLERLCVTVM
Method in brief: as §1

ETV2 = molecular target: T5, ETV2 (Homo sapiens, UniProt O00321 1-342); conditions: protein: recombinant; tags: N-terminal GST; dsDNA, one strand shown
T5 sequence: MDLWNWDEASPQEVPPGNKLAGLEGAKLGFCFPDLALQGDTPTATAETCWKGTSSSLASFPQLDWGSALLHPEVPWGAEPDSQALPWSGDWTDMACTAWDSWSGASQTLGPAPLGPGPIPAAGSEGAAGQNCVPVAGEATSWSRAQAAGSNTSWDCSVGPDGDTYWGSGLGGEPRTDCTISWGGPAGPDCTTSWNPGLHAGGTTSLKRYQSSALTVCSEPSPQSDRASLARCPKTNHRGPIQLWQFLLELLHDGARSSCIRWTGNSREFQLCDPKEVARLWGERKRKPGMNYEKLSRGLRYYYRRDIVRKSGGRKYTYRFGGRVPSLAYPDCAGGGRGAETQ
Method in brief: as §1

ELF3 = molecular target: T6, ELF3 (Homo sapiens, UniProt P78545 1-371); conditions: protein: recombinant; tags: N-terminal GST; dsDNA, one strand shown
T6 sequence: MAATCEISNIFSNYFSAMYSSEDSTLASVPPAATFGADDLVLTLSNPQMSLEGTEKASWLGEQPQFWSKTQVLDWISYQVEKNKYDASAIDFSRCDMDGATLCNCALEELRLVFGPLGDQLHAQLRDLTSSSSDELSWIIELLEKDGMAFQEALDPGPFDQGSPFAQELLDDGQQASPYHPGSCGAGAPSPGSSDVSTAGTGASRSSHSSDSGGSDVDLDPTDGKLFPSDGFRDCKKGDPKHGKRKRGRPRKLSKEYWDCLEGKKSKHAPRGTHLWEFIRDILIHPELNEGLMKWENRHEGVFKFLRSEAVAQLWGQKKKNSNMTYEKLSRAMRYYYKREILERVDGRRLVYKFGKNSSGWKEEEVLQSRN
Method in brief: as §1

CRX = CRX (Homo sapiens, UniProt O43186 1-299); conditions: protein: recombinant; tags: N-terminal GST; dsDNA, one strand shown
Method in brief: as §1

ETV3L = molecular target: T7, ETV3L (Homo sapiens, UniProt Q6ZN32 1-361); conditions: protein: recombinant; tags: N-terminal GST; dsDNA, one strand shown
T7 sequence: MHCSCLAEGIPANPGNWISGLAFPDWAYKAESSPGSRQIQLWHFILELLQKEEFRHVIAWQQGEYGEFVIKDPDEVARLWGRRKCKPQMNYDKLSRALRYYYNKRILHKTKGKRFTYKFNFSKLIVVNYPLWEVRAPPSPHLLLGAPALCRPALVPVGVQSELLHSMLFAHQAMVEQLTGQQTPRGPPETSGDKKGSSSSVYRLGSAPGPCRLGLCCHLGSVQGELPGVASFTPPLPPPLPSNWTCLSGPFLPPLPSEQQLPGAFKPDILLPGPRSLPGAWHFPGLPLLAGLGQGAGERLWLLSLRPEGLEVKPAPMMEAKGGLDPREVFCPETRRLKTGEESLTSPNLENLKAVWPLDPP
Method in brief: as §1

ETS2 = molecular target: T8, ETS2 (Homo sapiens, UniProt P15036 1-469); conditions: protein: recombinant; tags: N-terminal GST; dsDNA, one strand shown
T8 sequence: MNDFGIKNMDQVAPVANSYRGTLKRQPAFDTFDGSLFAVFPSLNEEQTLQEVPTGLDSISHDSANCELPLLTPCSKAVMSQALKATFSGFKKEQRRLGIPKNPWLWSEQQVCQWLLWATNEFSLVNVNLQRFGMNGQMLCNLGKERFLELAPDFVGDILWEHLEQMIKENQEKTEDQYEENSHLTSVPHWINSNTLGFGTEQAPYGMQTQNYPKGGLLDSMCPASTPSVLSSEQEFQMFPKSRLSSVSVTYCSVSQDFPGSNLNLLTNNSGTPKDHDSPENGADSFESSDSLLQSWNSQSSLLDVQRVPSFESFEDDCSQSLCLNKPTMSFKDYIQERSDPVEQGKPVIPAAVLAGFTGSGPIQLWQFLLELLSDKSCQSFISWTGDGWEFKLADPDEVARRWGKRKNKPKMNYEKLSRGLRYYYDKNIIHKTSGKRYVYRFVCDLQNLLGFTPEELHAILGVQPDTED
Method in brief: as §1

ETV7 = molecular target: T9, ETV7 (Homo sapiens, UniProt Q9Y603 1-341); conditions: protein: recombinant; tags: N-terminal GST; dsDNA, one strand shown
T9 sequence: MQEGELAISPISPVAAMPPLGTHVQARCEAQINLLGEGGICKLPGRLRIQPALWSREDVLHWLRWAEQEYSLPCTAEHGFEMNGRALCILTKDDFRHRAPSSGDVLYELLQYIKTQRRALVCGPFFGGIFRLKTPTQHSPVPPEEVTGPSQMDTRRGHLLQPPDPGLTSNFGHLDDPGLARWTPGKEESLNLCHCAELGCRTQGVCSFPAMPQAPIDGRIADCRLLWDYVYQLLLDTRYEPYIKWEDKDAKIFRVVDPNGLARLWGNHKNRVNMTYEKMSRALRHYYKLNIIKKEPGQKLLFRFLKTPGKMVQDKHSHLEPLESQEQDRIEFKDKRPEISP
Method in brief: as §1

ELF5 = molecular target: T10, ELF5 (Homo sapiens, UniProt Q9UKW6-2 1-255); conditions: protein: recombinant; tags: N-terminal GST; dsDNA, one strand shown
T10 sequence: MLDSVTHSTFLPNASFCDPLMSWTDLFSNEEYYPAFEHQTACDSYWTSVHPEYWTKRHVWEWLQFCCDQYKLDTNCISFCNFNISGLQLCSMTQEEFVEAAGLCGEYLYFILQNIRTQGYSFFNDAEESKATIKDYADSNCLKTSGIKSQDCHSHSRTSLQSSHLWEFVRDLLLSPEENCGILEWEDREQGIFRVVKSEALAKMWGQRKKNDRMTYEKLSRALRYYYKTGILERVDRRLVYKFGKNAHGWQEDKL
Method in brief: as §1

SPIB, sequence (Q01892 whole entry): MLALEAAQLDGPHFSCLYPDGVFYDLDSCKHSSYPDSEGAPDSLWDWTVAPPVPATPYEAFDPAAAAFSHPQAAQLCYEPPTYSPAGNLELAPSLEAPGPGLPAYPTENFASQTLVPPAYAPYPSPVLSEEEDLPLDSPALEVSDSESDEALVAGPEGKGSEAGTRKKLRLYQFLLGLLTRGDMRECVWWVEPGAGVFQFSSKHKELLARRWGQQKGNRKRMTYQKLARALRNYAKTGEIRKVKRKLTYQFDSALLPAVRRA
CRX, sequence (O43186 whole entry): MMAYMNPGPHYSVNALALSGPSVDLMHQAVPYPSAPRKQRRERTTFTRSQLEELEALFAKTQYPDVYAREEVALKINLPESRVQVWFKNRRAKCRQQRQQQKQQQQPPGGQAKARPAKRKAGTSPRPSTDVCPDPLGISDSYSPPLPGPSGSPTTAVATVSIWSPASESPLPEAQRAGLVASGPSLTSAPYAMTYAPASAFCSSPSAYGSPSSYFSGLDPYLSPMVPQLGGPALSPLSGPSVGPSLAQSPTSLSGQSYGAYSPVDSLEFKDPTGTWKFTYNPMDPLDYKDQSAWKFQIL
HSF1, sequence (Q00613 whole entry): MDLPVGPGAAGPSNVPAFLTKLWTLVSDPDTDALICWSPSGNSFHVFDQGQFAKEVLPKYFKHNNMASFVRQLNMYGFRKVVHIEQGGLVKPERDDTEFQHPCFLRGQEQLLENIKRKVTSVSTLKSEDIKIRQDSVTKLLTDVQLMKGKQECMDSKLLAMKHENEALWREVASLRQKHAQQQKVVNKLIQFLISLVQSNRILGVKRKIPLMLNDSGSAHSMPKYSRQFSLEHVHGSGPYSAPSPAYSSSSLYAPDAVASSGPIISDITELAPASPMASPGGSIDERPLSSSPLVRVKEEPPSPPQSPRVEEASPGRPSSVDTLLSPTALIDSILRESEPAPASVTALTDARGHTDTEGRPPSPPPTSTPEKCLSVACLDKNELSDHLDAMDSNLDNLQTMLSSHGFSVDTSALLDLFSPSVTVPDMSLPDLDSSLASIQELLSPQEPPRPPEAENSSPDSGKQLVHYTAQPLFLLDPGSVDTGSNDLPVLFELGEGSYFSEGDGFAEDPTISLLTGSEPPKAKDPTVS

With GCGATA the binding signal (GABPA) was 1 fold enrichment (6-mer frequency, TF over GST control), the binding signal (ERG) was 1 fold enrichment (6-mer frequency, TF over GST control) and the binding signal (SPI1) was 1.03 fold enrichment (6-mer frequency, TF over GST control). For the same sequence, the binding signal (SPIB) was 1.02 fold enrichment (6-mer frequency, TF over GST control), the binding signal (ELK3) was 1.1 fold enrichment (6-mer frequency, TF over GST control) and the binding signal (HSF1) was 1.06 fold enrichment (6-mer frequency, TF over GST control). The binding signal (ELK4) was 1.07 fold enrichment (6-mer frequency, TF over GST control), the binding signal (ETV2) was 1.11 fold enrichment (6-mer frequency, TF over GST control) and the binding signal (ELF3) was 1.02 fold enrichment (6-mer frequency, TF over GST control). The binding signal (CRX) was 1.11 fold enrichment (6-mer frequency, TF over GST control), the binding signal (ETV3L) was 1.03 fold enrichment (6-mer frequency, TF over GST control) and the binding signal (ETS2) was 1.04 fold enrichment (6-mer frequency, TF over GST control). The binding signal (ETV7) was 1.06 fold enrichment (6-mer frequency, TF over GST control) and the binding signal (ELF5) was 1.02 fold enrichment (6-mer frequency, TF over GST control).
